# The source made the active and inactive calls. Unless noted, the rule behind the calls is not given here.
# What was measured:
# [1] = A549 cell viability effects, profiling panel, calcein-AM fluorescence, 48 h, basal (AID 1162); conditions: higher = more signal; note: test concentration not given here
# [2] = adipocyte viability effects, profiling panel, cell-based, 3T3-L1 adipocytes, calcein-AM fluorescence, 48 h, basal (AID 1163); conditions: 3T3-L1 adipocytes viability, higher = more signal; note: test concentration not given here
# [3] = HepG2 cell viability effects, profiling panel, calcein-AM fluorescence, 48 h, basal (AID 1164); conditions: higher = more signal; note: test concentration not given here
# [4] = MM1S cell viability effects, profiling panel, calcein-AM fluorescence, 48 h, basal (AID 1165); conditions: higher = more signal;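 note: viability of MM1S multiple myeloma cells under basal unstimulated conditions; test concentration not given here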
# [5] = basal RPMI8226 viability, no added stimulus, profiling panel, cell-based, calcein-AM fluorescence, 48 h, PK04 Diversity Set (AID 1166); conditions: RPMI8226 myeloma viability, higher = more signal;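 note: cells grown under basal conditions without added stimulus; test concentration not given here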
# [6] = basal HepG2 mitochondrial membrane potential changes, profiling panel, cell-based, JC-1 fluorescence, 24 h, 100 nL compound (AID 1167); conditions: higher = more signal; note: test concentration not given here
# [7] = basal 3T3-L1 adipocyte mitochondrial potential changes, profiling panel, cell-based, JC-1 fluorescence, 3T3-L1 adipocytes, 24 h, 100 nL compound (AID 1168); conditions: JC-1 mitochondrial fluorescence, higher = more signal, called active from +8 up or from −8 down; note: test concentration not given here
# [8] = basal RPMI8226 mitochondrial membrane potential changes, profiling panel, cell-based, JC-1 fluorescence, 24 h, 100 nL compound (AID 1169); conditions: RPMI8226 myeloma, JC-1 mitochondrial potential fluorescence, higher = more signal; note: test concentration not given here
# [9] = basal MM1S mitochondrial membrane potential changes, profiling panel, cell-based, JC-1 fluorescence, 24 h, 100 nL compound (AID 1170); conditions: higher = more signal; note: test concentration not given here
# [10] = A549 lung cancer cell viability effects, profiling panel, resazurin fluorescence, 24 h, PK04 Diversity Set (AID 1171); conditions: higher = more signal, called active from +8 up or from −8 down; note: test concentration not given here
# [11] = HepG2 liver cancer cell viability effects, profiling panel, resazurin fluorescence, 24 h, PK04 Diversity Set (AID 1172); conditions: higher = more signal; note: test concentration not given here
# [12] = basal S. cerevisiae growth modulation, no modifier, primary screen, OD600, strain BY4716, 24 h, basal condition (AID 1173); conditions: OD600, 24 h, higher = more signal, called active from +8 up or from −8 down
# [13] = MM1S myeloma cell viability, profiling panel, resazurin fluorescence, basal, 24 h, PK04 Diversity Set (AID 1174); conditions: higher = more signal, called active from +8 up or from −8 down;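 note: MM1S multiple myeloma cell line; test concentration not given here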
# [14] = target: Dihydroorotate dehydrogenase (quinone), mitochondrial (Plasmodium falciparum (isolate 3D7)) (UniProt Q08210); experiment: PfDHODH enzyme inhibitors, primary screen, biochemical, C-terminal His tag, absorbance 600 nm (AID 1175); conditions: DCIP absorbance 600 nm, higher = more signal, called active from +8 up or from −8 down;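 note: recombinant parasite enzyme with a five histidine tag at its C terminus; test concentration not given here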
# Chain of Dihydroorotate dehydrogenase (quinone), mitochondrial (Plasmodium falciparum (isolate 3D7)) (Q08210 whole entry, looked up): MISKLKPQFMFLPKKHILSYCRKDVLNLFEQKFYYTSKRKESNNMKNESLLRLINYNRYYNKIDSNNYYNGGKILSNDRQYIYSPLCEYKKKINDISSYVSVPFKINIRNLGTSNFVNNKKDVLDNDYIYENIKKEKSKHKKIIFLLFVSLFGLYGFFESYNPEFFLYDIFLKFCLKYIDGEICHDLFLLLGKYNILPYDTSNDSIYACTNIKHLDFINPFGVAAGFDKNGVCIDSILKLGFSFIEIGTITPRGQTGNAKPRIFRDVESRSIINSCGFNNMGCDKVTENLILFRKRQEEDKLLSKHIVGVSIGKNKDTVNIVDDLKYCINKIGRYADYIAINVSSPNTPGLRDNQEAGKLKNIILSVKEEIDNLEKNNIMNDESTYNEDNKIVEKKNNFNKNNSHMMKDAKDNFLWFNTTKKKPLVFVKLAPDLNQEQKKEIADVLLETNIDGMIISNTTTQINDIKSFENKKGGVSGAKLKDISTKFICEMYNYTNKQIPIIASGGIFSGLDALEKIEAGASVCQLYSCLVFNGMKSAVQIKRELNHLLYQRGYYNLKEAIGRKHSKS
# [15] = P. aeruginosa biofilm formation inhibitors, primary screen, strain PAO1, LB-PBS medium, absorbance 600 nm (AID 1176); note: test concentration not given here; conditions: P. aeruginosa PAO1 growth/biofilm, A600, 12 h; higher = more signal
# [16] = S. cerevisiae RM11-1a growth modifiers, primary screen, strain RM11-1a, OD600, basal, 24 h (AID 1177); conditions: OD600, 24 h, higher = more signal, called active from +8 up or from −8 down;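 note: cultures grown under basal conditions with no added stressor; test concentration not given here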
# [17] = E. coli acrAB mutant growth effects, primary screen, E. coli filamentation inducers, strain DRC39, OD650, 24 h (AID 1178); conditions: higher = more signal, called active from +8 up or from −8 down;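 note: growth measured as culture turbidity by optical density at 650 nm; test concentration not given here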
# [18] = E. coli acrAB mutant growth effects, primary screen, E. coli filamentation inducers, strain DRC39, OD650, 48 h (AID 1179);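 note: screen aims at cell division blockers that make cells filament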; conditions: E. coli DRC39 delta-acrAB growth, higher = more signal, called active from +8 up or from −8 down
# [19] = RPMI8226 myeloma cell viability, profiling panel, resazurin fluorescence, basal, 24 h, PK04 Diversity Set (AID 1180); conditions: higher = more signal;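 note: RPMI8826 multiple myeloma cell line at 5000 cells per well; test concentration not given here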
# [20] = target: E3 ubiquitin-protein ligase XIAP (Homo sapiens) (UniProt P98170); experiment: XIAP binders, primary screen, biophysical, small-molecule microarray, fluorescence 635 nm (AID 1181); conditions: small-molecule microarray binding, higher = more signal;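 note: score merges 667 nm emission and signal to noise over triplicate slides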
# Chain of E3 ubiquitin-protein ligase XIAP (Homo sapiens) (P98170 whole entry, looked up): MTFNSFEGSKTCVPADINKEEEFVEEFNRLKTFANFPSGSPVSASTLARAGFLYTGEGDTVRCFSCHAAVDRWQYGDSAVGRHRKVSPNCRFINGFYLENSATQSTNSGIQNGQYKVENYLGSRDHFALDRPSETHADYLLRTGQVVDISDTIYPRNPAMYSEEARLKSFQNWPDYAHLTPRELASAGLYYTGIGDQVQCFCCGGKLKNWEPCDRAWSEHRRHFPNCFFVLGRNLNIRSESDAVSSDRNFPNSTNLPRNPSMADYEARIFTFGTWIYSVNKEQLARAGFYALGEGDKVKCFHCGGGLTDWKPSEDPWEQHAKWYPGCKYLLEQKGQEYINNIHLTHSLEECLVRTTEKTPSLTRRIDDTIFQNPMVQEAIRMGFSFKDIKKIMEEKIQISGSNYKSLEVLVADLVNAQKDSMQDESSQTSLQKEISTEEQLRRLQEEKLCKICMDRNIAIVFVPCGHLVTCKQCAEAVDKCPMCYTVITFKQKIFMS
SMILES,z-score [1],z-score [2],z-score [3],z-score [4],z-score [5],z-score [6],z-score [7],z-score [8],z-score [9],z-score [10],z-score [11],z-score [12],z-score [13],composite z-score [14],z-score [15],z-score [16],z-score [17],z-score [18],z-score [19],composite z-score [20]
C=C(/C(=C/C[C@@H](OC(=O)c1ccncc1)c1ccccc1OCCO)c1cc(C(=O)OC)ccc1OC)C(C)C,1.36,0.38,0.92,-3.25,-2.11,2.74,-0.158 (inactive),0.00511,-1.71,-0.108 (inactive),-0.0182,-0.0905 (inactive),-0.9 (inactive),-1.82 (inactive),0.424 (inactive),-0.0487 (inactive),0.315 (inactive),0.227 (inactive),-0.722,0.153
CC(CO)N1C(=O)[C@@H]2C3C(=O)OCCC/C=C\[C@H]3OC23C=CCN(Cn2nnc4ccccc42)C(=O)[C@@H]13 (stereo not given in full),0.0034,-0.126,0.789,1.76,0.285,0.567,0.425 (inactive),0.222,-1.33,-0.0257 (inactive),0.256,-0.159 (inactive),0.595 (inactive),-2.72 (inactive),0.205 (inactive),0.549 (inactive),0.935 (inactive),0.829 (inactive),0.605,0.0511
CN1C(=O)C2C(C1=O)C1C=C(c3ccc(CO)cc3)C2C(c2cccs2)N1Cc1cccc(OC(F)(F)F)c1 (stereo not given),0.567,1.25,-0.617,-0.314,-2.96,-1.71,-1.12 (inactive),-0.722,-0.556,-0.665 (inactive),-0.153,-2.49 (inactive),-2.06 (inactive),-1.6 (inactive),-0.387 (inactive),0.476 (inactive),-0.383 (inactive),-0.319 (inactive),-1.08,0.214
COc1ccc(CCNC(=O)[C@@]2(Sc3ccc(C)cc3)CC(=O)N(Cc3cc(C(F)(F)F)cc(C(F)(F)F)c3)[C@@H]2c2ccc(CO)cc2I)cc1,0.154,-0.208,0.0649,-1.46,-1.96,-1.08,-0.208 (inactive),-0.165,-2.1,0.469 (inactive),0.872,-3.6 (inactive),-2.46 (inactive),-0.988 (inactive),0.723 (inactive),-1.33 (inactive),0.232 (inactive),0.214 (inactive),-1.61,-0.291
CC(C)OC(=O)CC(=O)CC(O)c1cccc(C#N)c1 (stereo not given),1.59,0.136,0.886,0.387,0.518,0.575,0.837 (inactive),0.105,-1.56,0.481 (inactive),0.532,-0.167 (inactive),0.343 (inactive),-1.29 (inactive),0.533 (inactive),-0.828 (inactive),0.283 (inactive),1.93 (inactive),-0.0069,-0.267
O=C(N1CCCCC1)[C@@]1(Cc2ccccc2)COC(c2ccc(OCCCO)cc2)=N1,-1.14,0.675,-0.159,-3.14,-1.77,-2.33,0.987 (inactive),-1.08,-0.923,1.68 (inactive),0.271,-5.06 (inactive),-0.949 (inactive),-0.447 (inactive),0.258 (inactive),2.13 (inactive),0.401 (inactive),0.0519 (inactive),0.482,0.284
CCCNC(=O)[C@@]1(c2ccc([N+](=O)[O-])cc2)CC(=O)N(C2CCCCC2)[C@@H]1c1ccc(CO)cc1I,-0.165,-0.599,-0.451,-3.22,-1.01,0.22,-1.13 (inactive),-0.677,-1.11,0.72 (inactive),-0.455,0.641 (inactive),-0.606 (inactive),0.478 (inactive),0.429 (inactive),-0.327 (inactive),0.549 (inactive),-0.303 (inactive),-1.18,0.134
COCCOC(=O)N1C(=O)[C@@]2(c3cc(C#Cc4ccc(OC)cc4)ccc31)[C@H](C(=O)N1CCN(c3ncccn3)CC1)[C@H]1C(=O)O[C@H](c3ccccc3)[C@H](c3ccccc3)N1[C@@H]2c1ccccc1OCCO,-0.457,0.0076,0.149,0.325,0.204,0.57,2.03 (inactive),-0.403,-1.41,-0.785 (inactive),0.205,2.91 (inactive),-0.353 (inactive),0.27 (inactive),3.8 (inactive),4.28 (inactive),-0.269 (inactive),0.188 (inactive),0.35,-0.0928
O=C1NC(=O)C2C1C=CC(C(O)c1cc(C(F)(F)F)cc(C(F)(F)F)c1)N2Nc1ccc(Cl)cc1Cl (stereo not given),-3.02,0.0578,-2.76,-3.69,-3.56,-2.94,-1.19 (inactive),-0.387,0.4,-1.24 (inactive),-1.71,-4.29 (inactive),-1.99 (inactive),-0.195 (inactive),1.43 (inactive),1.1 (inactive),-1.14 (inactive),-1.13 (inactive),-2.37,0.214
O=C(CCCCCCC(=O)Nc1ccccc1)N/N=C/c1ccccc1,1.08,0.194,-0.371,-0.669,-0.419,-0.807,-0.498 (inactive),-0.045,-0.593,0.589 (inactive),0.327,0.141 (inactive),0.532 (inactive),-0.543 (inactive),0.437 (inactive),0.678 (inactive),0.83 (inactive),0.159 (inactive),0.718,0.248
C=CCN1C(=O)[C@@]2(O[C@@H](CCn3cc([C@H](O)c4ccccc4)nn3)[C@H]([Si](C)(C)c3ccc(OC)cc3)[C@H]2C)c2ccccc21,-1.05,0.432,-1.49,-2.7,-4.27,1.06,-0.644 (inactive),-0.967,-0.364,-1.76 (inactive),-0.986,0.117 (inactive),-1.83 (inactive),-0.198 (inactive),0.626 (inactive),0.93 (inactive),-0.599 (inactive),-0.857 (inactive),-1.97,0.144
CO[C@H]1O[C@H](CO)[C@@H](OC(=O)Nc2ccc(C(F)(F)F)cc2)[C@H](OC(=O)Nc2ccc3c(c2)OCO3)[C@H]1OC(=O)Nc1ccc2c(c1)OCO2,-2.28,0.758,-2.3,-2.85,-2.66,-0.17,0.298 (inactive),-0.999,-1.01,-3.17 (inactive),-1.9,0.634 (inactive),-3.06 (inactive),-0.605 (inactive),0.854 (inactive),1.37 (inactive),0.436 (inactive),-0.553 (inactive),-3.35,-0.289
CC(C)(C)OC(=O)CC[C@@]1(C(=O)O)N=C(c2ccc(OCCCO)cc2)O[C@@H]1c1ccccc1,-0.662,-0.982,-0.289,-0.764,0.335,-0.602,-0.445 (inactive),0.855,-0.939,0.477 (inactive),0.0648,0.313 (inactive),0.0375 (inactive),0.904 (inactive),-0.043 (inactive),1.4 (inactive),0.0847 (inactive),-0.202 (inactive),0.56,-0.0918
CCC[C@@H]1C[C@@]1(CCC)[C@@H](NP(=O)(c1ccccc1)c1ccccc1)c1ccc(Cl)cc1,-1.19,-1.03,-1.99,-1.45,-2.28,-4.09,-0.876 (inactive),-0.618,-1.81,0.419 (inactive),0.405,1.3 (inactive),-0.601 (inactive),-1.09 (inactive),0.439 (inactive),0.525 (inactive),-0.919 (inactive),-0.26 (inactive),-0.519,-0.0374
CCOC(=O)C1=CC[C@@H](c2ccccc2C(F)(F)F)N(S(=O)(=O)c2ccc(C)cc2)C1,-0.82,0.605,1.31,-0.925,-1.28,2.51,0.0742 (inactive),-0.226,-0.435,-1.27 (inactive),-0.217,-3.44 (inactive),-0.578 (inactive),-2.99 (inactive),-0.184 (inactive),-1.07 (inactive),-0.346 (inactive),0.984 (inactive),-0.338,-0.12
C=C(C(=O)CC[C@H](OC(=O)c1cccnc1)c1ccc(CO)o1)C(C)C,-0.242,-0.449,-0.676,-0.66,0.202,-2,-1.78 (inactive),0.322,-0.458,-0.361 (inactive),-0.499,-1.02 (inactive),-0.323 (inactive),-3.18 (inactive),0.354 (inactive),-0.811 (inactive),-0.645 (inactive),-0.631 (inactive),-0.74,-0.187
C=CCN1Cc2ccccc2C[C@@]2(N=C(c3ccc(OCCCO)cc3)O[C@H]2c2ccccc2)C1=O,-1.46,0.906,-1.05,-3.52,-3.95,0.166,1.4 (inactive),-1.03,-2.48,-3.12 (inactive),0.211,-5.82 (inactive),-3.09 (inactive),-0.13 (inactive),0.535 (inactive),0.0893 (inactive),-0.137 (inactive),0.468 (inactive),-4.81,-0.031

# Reference: PubChem BioAssay
